Sampled rows, rich in hits. Any-hit rate of the full collection: about 5.7%.
KB-V1 MDR tox: kills drug-selected multidrug resistant KB-V1 cells | KB-V1 MDR cells viability, CellTiter-Glo, 72 h | Potency, µM (doses to about 46.1 µM), actives largely listed as cytotoxic | 3.4% of 400,000 active | AID 1347076; further: nearly all actives have a fitted effect of over 60% in size
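KB-V1, DMEM (no phenol red) + 10% FBS; cpd pin-transferred, titration series; 72 h, 37 degrees C; CellTiter-Glo, luminescence. Data normalized, curve-fit.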
HT1080 IDH1KD tx: toxicity to HT-1080 IDH1 knockdown cells (counter line). 2% of 360,000 active. HT-1080 IDH1 knockdown viability, ATP luminescence, 48 h. Potency, µM (highest dose often 46.1 µM), for inactives: top-dose activity, negative = toxicity, usual class: cytotoxic;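 further: 0% = DMSO wells and -100% = cell-free medium wells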
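Viability of IDH1-knockdown HT-1080 fibrosarcoma cells was assessed by CellTiter-Glo after 48 h at 37 °C with titrated compound; concentration-effect curves were classified by fit quality and response size.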
KB-3-1 tox: KB-3-1 parental cell cytotoxicity. KB-3-1 viability, CellTiter-Glo ATP luminescence, 72 h. Potency, µM (doses to about 46.1 µM), actives largely listed as cytotoxic. 1.4% of 400,000 active. AID 1347075; further: nearly all actives have a fitted effect of over 60% in size
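Viability of parental KB-3-1 cells, measured by CellTiter-Glo luminescence, followed a 72 h incubation at 37 °C with pinned compounds in phenol-red-free DMEM containing 10% FBS.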
HT1080NT lethal: kills 2HG-producing HT-1080-NT fibrosarcoma cells | 1.6% of 360,000 active | Potency, µM (highest dose often 46.1 µM), without a hit: at the highest dose activity, negative = less viability, actives largely listed as cytotoxic | AID 686970 | HT-1080-NT fibrosarcoma viability, CellTiter-Glo ATP luminescence, 48 h;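 further: NT is the 2HG producing partner of a matched IDH1 knockdown line; 0% = DMSO-treated cells and -100% = media-only wells without cells; nearly all actives have a fitted effect of over 55% in size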
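Read-out is CellTiter-Glo luminescence after 10 minutes at room temperature, following 48 hours' compound treatment of HT-1080-NT cells (750 cells/well, RPMI, 5% FBS, 37 degrees C).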
* = called active by the depositor; i = inactive; ? = inconclusive; . = not tested or not shown; ! = not confirmed by another sample. The call rests on the fitted dose curve; in most records, active means well fitted curve in the direction sought with a large enough effect; inconclusive means small, poorly fitted or top-dose-only effect, or another doubt; inactive means no such curve, though single readings can be large; an effect the other way counts as inactive or inconclusive. Unless noted, on the % scale 0 is the no-effect control and ±100 the full control effect; potency means the concentration at half of the fitted maximal effect.

SMILES	KB-V1 MDR tox	HT1080 IDH1KD tx	KB-3-1 tox	HT1080NT lethal
CCOC(=O)[C@]12Cc3cc(OC)c(OC)cc3[C@H]1N(Cc1ccccc1)C(=O)c1ccccc12	?	-2.8%	i	0.0%
O=c1c(C=NCCN2CCNCC2)c(O)n(C2CCCCC2)c(=O)n1C1CCCCC1	?	?	i	20µM*
CN(C)C(=O)Oc1ccc2c(c1)O/C(=C\c1cccc(Cl)c1)C2=O	i	-2.6%	i	7.1%
NC(Cc1ccc(O)cc1)C(=O)NN=Cc1ccc(N(CCCl)CCCl)cc1 (stereo not given)	i	-8.8%	i	?
CCOC(=O)[C@]12Cc3c(cc(OC)c(OC)c3OC)[C@H]1N(CCC(=O)OC)C(=O)c1ccccc12	?	?	8.2µM*	?
CC/C=C/CC(=O)N[C@@H](c1ccccc1)[C@@H](O)C(=O)O[C@H]1C[C@@]2(O)[C@@H](OC(=O)c3ccccc3)C3[C@](C)(C(=O)[C@H](OC(C)=O)C(=C1C)C2(C)C)[C@@H](O)C[C@H]1OC[C@@]31OC(C)=O (stereo not given in full)	?	0.0052µM*	0.581µM*	0.0411µM*
Cc1cc(Cl)ccc1OCCCC(=O)NCc1cccs1	25.9µM*	-10.6%	i	-5.3%
CC(C)CN1Cc2ccccc2-n2nncc2C1	i	2.7%	i	5.8%
Cc1cc(OC(=O)CCNC(=O)OC(C)(C)C)c2c3c(c(=O)oc2c1)CCC3	i	-14.2%	i	-12.2%
Nc1ccccc1Cl	i	6.5%	i	-6.2%
CC1CC2(C)C(CCC3C2CCC2(C)C(OP(=O)(N4CC4)N4CC4)CCC32)CC1=O (stereo not given)	i	4.2%	i	23.8%
CCOC(=O)[C@]12Cc3cc(OC)ccc3[C@H]1N(CCC(=O)OC)C(=O)c1cc(OC)ccc12	?	?	5.17µM*	?
Cc1ccc(-n2c(O)c(/C=C3/C(c4ccccc4)=Nc4ccccc43)c(=O)[nH]c2=O)cc1	?	?	3.66µM*	7.31µM*
Cc1ccc(CN2C3CCCC2CC(NC(=S)NCc2ccccc2)C3)cc1 (stereo not given)	i	?	i	23.1µM*
CC(=O)Nc1cccc(-c2ccnc3c2CC(C(=O)NCc2ccco2)O3)c1 (stereo not given)	i	2.31µM*	5.8µM*	?
CC(C)CCCn1c(O)c(/C=C2/C=CC=N2)c(=O)[nH]c1=O	?	16.4µM*	16.4µM*	18.4µM*
O=C(c1ccc(Cl)cc1)C1CCCN(Cc2ccc3ncccc3c2)C1 (stereo not given)	4.11µM*	-27.8%	?	-23.1%
CC12Cc3cnoc3C=C1CCC1C2CCC2(C)C1CCC2(C)O (stereo not given)	?	1.5%	6.51µM*	2.7%
COc1cc(C2c3cc4c(c(O)c3CC3COC(=O)C32)OCO4)cc(OC)c1O (stereo not given)	0.184µM*	.	0.0164µM*	.
COc1ccc2nc3c(C)n(C)ccc-3c2c1	i	-19.0%	i	2.0%
COc1cc(C(=O)NN=Cc2ccc(N(CCCl)CCCl)cc2)cc(OC)c1OC	i	4.11µM*	16.4µM*	?
CCOC(=O)[C@]12Cc3cc4ccccc4cc3[C@H]1N(Cc1ccccc1)C(=O)c1cc(OC)ccc12	16.4µM*	14.6µM*	5.8µM*	20.6µM*
N#Cc1cc2c(nc1SCC(=O)Nc1cccc(C(F)(F)F)c1)C1CCN2CC1	9.2µM*	.	?	.
CC(C)(C)NS(=O)(=O)c1cccc(S(=O)(=O)c2cccc(S(=O)(=O)NC(C)(C)C)c2)c1	14.6µM*	?	i	?
CS(=O)(=O)c1ccc(C2=C(CNC(=O)c3nccs3)[C@H]3CC[C@@H](C2)N3Cc2ccco2)cc1	i	-0.6%	i	-4.2%
SMILES	KB-V1 MDR tox	HT1080 IDH1KD tx	KB-3-1 tox	HT1080NT lethal
O=C1NCN(c2ccccc2)C12CCN(C(c1nnnn1C1CCCCC1)C1CC1)CC2 (stereo not given)	i	-26.6%	i	?
C#C[C@]1(O)CCC2C3C(=O)C=C4C(Cl)=CCC[C@]4(C)C3CC[C@@]21C (stereo not given in full)	i	32.6µM*	i	10.3µM*
O=c1c(C=NCc2cccs2)c(O)n(C2CCCCC2)c(=O)n1C1CCCCC1	i	-24.7%	i	-13.2%
COC(=O)c1ccc(NC(=O)c2cccn(Cc3ccccc3C)c2=O)cc1	?	.	i	.
N#CC1c2ccccc2-n2nncc2CN1C(=O)CCc1ccccc1 (stereo not given)	i	1.5%	i	3.9%
COc1cc(C2c3cc4c(cc3CC3COC(=O)C32)OCO4)cc(OC)c1O (stereo not given)	?	?	i	?
O=C(Nc1cc[c]([Sb](=[O])([OH])[OH])cc1)c1ccccc1	i	.	i	.
CC(C)Nc1ccc(Nc2ccccc2)cc1	i	.	18.4µM*	.
O=c1[nH]c(=S)[nH]c(O)c1N=Nc1cc(S(=O)(=O)Nc2ccc(Cl)cc2)ccc1Cl	i	1.4%	i	8.0%
CC1OC(OC2C(O)CC(OC3C(O)CC(OC4CCC5(C)C(CCC6C5CCC5(C)C(C7=CC(=O)OC7)C(O)CC65O)C4)OC3C)OC2C)CC(O)C1O (stereo not given)	?	0.581µM*	0.184µM*	1.03µM*
CN(C)c1ccc(N=O)cc1	?	.	i	.
CC(C)(O)/C=C/C(=O)[C@](C)(O)C1[C@H](O)C[C@@]2(C)C3CC=C4C(C[C@H](O)[C@@H](O)C4(C)C)[C@]3(C)C(=O)C[C@]12C (stereo not given in full)	i	1.3µM*	?	1.3µM*
COc1ccc(CN2CCCC(C(=O)c3ccc(Cl)cc3)C2)c(OC)c1 (stereo not given)	?	9.2µM*	?	?
C=C1C(=O)OC2CC3(C)OC3CCC(C)=CC(OC(C)=O)C12 (stereo not given)	i	14.6µM*	?	-17.2%
COc1ccc(CNCCc2c(C)[nH]c3ccc(OC(F)(F)F)cc23)c(OC)c1	7.31µM*	23.1µM*	?	20.6µM*
CCC12CN3CC(CC)(CN(C1)C3c1c(C)[nH]c(=O)[nH]c1=O)C2=O (stereo not given)	?	.	i	.
O=C1/C(=C/c2ccccc2)C[C@@]2(O)[C@H]3Cc4ccc(O)c5c4[C@@]2(CCN3CC2CC2)C1O5 (stereo not given in full)	7.31µM*	3.66µM*	?	1.64µM*
COc1ccc2cc1Oc1ccc(cc1)C[C@H]1c3cc(c(OC)cc3CCN1C)Oc1c(OC)c(OC)cc3c1[C@H](C2)N(C)CC3	16.4µM*!	14.6µM*	?	5.8µM*

High-throughput results: PubChem BioAssay, National Center for Advancing Translational Sciences (NCATS)
